Only some compounds are listed: those with a hit (about 2.3% of all), similar ones and a draw of the others.
Mcl1 Noxa PPI: Mcl-1/Noxa binding inhibitors, primary screen, biochemical, TR-FRET, 1536-well; Induced myeloid leukemia cell differentiation protein Mcl-1 (Homo sapiens), Q07820; TR-FRET Mcl-1/Noxa peptide binding, 2 h; inhibition, % at 21.7 µM; 1.5% of 220,000 active;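 active means compounds that cut the protein-peptide binding signal by more than 50% relative to plate controls in a single-dose test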;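 further: His-tagged Mcl-1 with rhodamine Noxa BH3 peptide and terbium anti-His antibody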
Target sequence (Q07820 whole entry, looked up): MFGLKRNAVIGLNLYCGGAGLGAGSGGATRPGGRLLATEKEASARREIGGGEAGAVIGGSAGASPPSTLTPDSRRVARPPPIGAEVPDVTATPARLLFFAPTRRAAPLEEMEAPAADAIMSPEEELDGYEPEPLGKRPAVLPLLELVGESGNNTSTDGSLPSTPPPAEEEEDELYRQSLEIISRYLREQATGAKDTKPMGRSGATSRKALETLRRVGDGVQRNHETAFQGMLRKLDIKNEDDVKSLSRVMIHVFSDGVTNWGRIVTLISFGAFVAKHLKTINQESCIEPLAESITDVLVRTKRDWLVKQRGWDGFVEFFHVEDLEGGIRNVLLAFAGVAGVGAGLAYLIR
Mcl1 Bid PPI: Mcl-1/Bid binding inhibitors, primary screen, biochemical, TR-FRET, 1536-well; Induced myeloid leukemia cell differentiation protein Mcl-1 (Homo sapiens), Q07820; TR-FRET Mcl-1/Bid-Dy647 peptide binding; inhibition, % at 21.7 µM; 0.97% of 220,000 active; AID 1021, 2008;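 active means compounds that cut the binding signal by more than half at the single screening dose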;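 further: His-tagged Mcl-1 with europium anti-His antibody binding Bid BH3 peptide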
BCLXL inh: inhibitors of human Bcl-xL, primary screen, biochemical, fluorescence polarization, HTS; 0.7% of 320,000 active; GST-Bcl-xL / FITC-Bim BH3 peptide fluorescence polarization; inhibition, % at 10.9 µM; Bcl-2-like protein 1 (Homo sapiens), Q07817;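 active means inhibition above the mean of all tested compounds plus 3 SD, cutoff set per campaign, cut at about 30% in these data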;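 further: inhibitors lower millipolarization by displacing the labeled peptide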
Target sequence (Q07817 whole entry, looked up): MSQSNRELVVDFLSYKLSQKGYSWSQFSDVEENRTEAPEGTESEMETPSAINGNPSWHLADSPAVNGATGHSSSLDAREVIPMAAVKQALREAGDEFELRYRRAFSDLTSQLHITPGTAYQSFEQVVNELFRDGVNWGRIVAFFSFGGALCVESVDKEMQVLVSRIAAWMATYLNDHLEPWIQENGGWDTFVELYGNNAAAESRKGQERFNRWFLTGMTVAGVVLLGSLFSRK
MCL1 BIM primary: inhibitors of MCL1 binding to BIM-BH3, primary screen, biochemical, fluorescence polarization. Induced myeloid leukemia cell differentiation protein Mcl-1 (Homo sapiens), Q07820. GST-MCL1 / FITC-Bim-BH3 fluorescence polarization. inhibition, % at 10.9 µM. 0.68% of 320,000 active;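 active means inhibition above the mean inhibition of all tested compounds plus 3 SD, set per campaign, cut at about 40% in these data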;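 further: higher means more loss of mP so more displacement of Bim peptide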
GLD-1 TGE inh: GLD-1/TGE RNA complex disruptors, primary screen, biochemical, fluorescence polarization; Female germline-specific tumor suppressor gld-1 (Caenorhabditis elegans), Q17339; purified GLD-1 + fluorescein TGE RNA; inhibition, % at 5.96 µM; 0.44% of 320,000 active;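 active means percent inhibition above a per-plate cutoff, the plate mean of test compounds plus 3 SD, cut at about 30% in these data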
Mcl-1 Bim block: inhibitors of Bim peptide binding to Mcl-1, primary screen, biochemical, bead-based flow cytometry, multiplex; Induced myeloid leukemia cell differentiation protein Mcl-1 (Homo sapiens), Q07820; Bim peptide-Mcl-1 binding; inhibition, % at 10 µM; 0.1% of 190,000 active; AID 1009, 2008; in the data active means inhibition above about 40%
A number is an active result; . = inactive; / = not tested or not shown; ! = a repeat was not active.

SMILES	Mcl1 Noxa PPI	Mcl1 Bid PPI	BCLXL inh	MCL1 BIM primary	GLD-1 TGE inh	Mcl-1 Bim block
CC(=O)C1=C(C)OC(N)=C(C#N)C1c1ccncc1 (configuration not stated)	.	.	30.3	41.5	.	.
CN(C)c1ccc(NC(=O)CCCc2ccccc2)cc1	79	.	.	.	.	.
CC(=O)c1ccc(NC(=O)CSc2nnc(-c3ccco3)c(-c3ccco3)n2)cc1	79	.	.	.	.	.
CC(C(=O)NC1CCCC1)N(Cc1ccco1)C(=O)c1snc(C(=O)NC2CCCC2)c1N (configuration not stated)	90.3	.	.	.	.	.
CCN(CC)CCNC(=O)c1ccc(CS(=O)(=O)c2ccc(Br)cc2)o1	.	58	.	.	.	.
COc1ccc2oc(C(=O)OCC(=O)N(Cc3ccccc3)C(C)(C)C)c(C)c2c1	/	/	.	.	.	/
O=C(Cc1ccc(-c2ccccc2)cc1)NC1CCCC1	.	.	.	.	.	45.0
Cc1ccc(NC(=O)Nc2sc(=S)n(C)c2C)cc1	54	.	.	.	.	.
C=C(C)C(=O)Nc1cccc(C2=NOC3(C2)C[C@@H](C(N)=O)N(C(=O)/C=C/CC)C3)c1 (some centres not stated)	.	.	.	.	.	/
COc1cc(/C=C(\C#N)C(=O)NCC2CCCO2)c([N+](=O)[O-])cc1OC (configuration not stated)	.	.	.	.	.	.
O=C(O)/C=C\C(=O)N1CCc2ccccc21	.	94	.	.	.	.
COc1cc2cccc(OC)c(=O)c2c(O)c1OC	.	.	.	.	.	.
Cc1nnc(SCC(=O)NC(=O)NCc2ccco2)n1Cc1ccccc1	53	.	.	.	.	.
CNC(=O)/C(C#N)=C/c1ccc(-c2ccc(OC)cc2[N+](=O)[O-])o1	.	66.1	.	.	.	.
COCCCn1c(=O)/c(=C\c2ccccc2OC(C)C)s/c1=C(/C#N)C(=O)Nc1ccc(C(=O)O)cc1	63	.	.	.	.	/
Cc1ccc(CN2C(=O)N/C(=C\c3ccc(-c4ccc(C(=O)O)cc4C)o3)C2=O)cc1	56.6	.	.	.	.	/
COc1ccc2c(c1)CC/C(=C\Nc1ccc3c(c1)OCO3)C2=O	73	.	.	.	.	.
O=C(Nc1c2c(nn1-c1ccc([N+](=O)[O-])cc1)CS(=O)(=O)C2)c1ccccc1F	/	/	.	.	.	/
CCCc1cc(=O)n2nc(N3CCC(C(=O)N4CCN(c5cccc(OC)c5)CC4)CC3)sc2n1	/	/	.	.	.	/
Nc1cc(=O)[nH]c(SCC(=O)N2CCCc3ccccc32)n1	.	.	.	.	.	.
O=C(CSCc1ccccc1)NCCCN1CCOCC1	.	98	.	.	.	.
Cc1ccc(OCCC(=O)OCC(=O)NC(=O)NC2CCCC2)cc1	/	/	.	.	.	/
Cc1ccc(N(CC(=O)N2CCCCCC2)S(=O)(=O)c2ccccc2)cc1	/	/	.	.	.	/
Cc1cnn(C(=O)c2cc(-c3ccccn3)nc3ccc(Cl)cc23)c1	.	.	31	.	.	.
CC1CC(C)CN(CCOc2ccccc2-c2ccccc2)C1 (configuration not stated)	.	57	.	.	.	.
SMILES	Mcl1 Noxa PPI	Mcl1 Bid PPI	BCLXL inh	MCL1 BIM primary	GLD-1 TGE inh	Mcl-1 Bim block
CCOC(=O)N1CC=C2C(C#N)=C(N)C(C#N)(C#N)[C@H](c3ccc(OCC)c(OCC)c3)[C@H]2C1	.	.	.	.	.	.
O=c1c(C(c2ccccc2)c2c(O)sc3ccccc3c2=O)c(O)sc2ccccc12	53	71	.	.	.	.
CC(=O)C1=C(S(=O)(=O)c2ccc(C)cc2)CS(=O)(=O)C1	78.0	.	/	/	/	.
C/C=C\C=C/C(=O)Nc1cccc(C2=NOC3(C2)C[C@@H](C(N)=O)N(C(=O)/C=C/C=C\C)C3)c1 (some centres not stated)	54.3	.	.	.	.	/
Cc1ccc2c(CNCc3ccccc3)cc(=O)oc2c1	/	/	.	.	.	/
C=CCn1c(SCC(=O)Nc2sccc2C(N)=O)nc2sc(C)c(C)c2c1=O	.	52	.	.	.	.
Cc1ccc(S(=O)(=O)N2[C@@H](c3ccc(Br)cc3)C(C(=O)O)=C[C@H]2C(C)(C)C)cc1	/	/	/	/	.	/
Cc1c(OCC(F)(F)F)ccnc1CS(=O)c1nc2ccccc2[nH]1 (configuration not stated)	70!	.	.	.	.	.
COc1ccc(C2=NN(C(=O)c3ccccc3)C(c3ccc(OC)c(OC)c3)C2)c(OC(C)=O)c1 (configuration not stated)	/	/	.	.	.	/
CCCCn1c(N)c(NCc2ccccc2OC)c(=O)[nH]c1=O	.	.	.	.	.	.
CCOC(=O)c1ccc(NC(=O)c2ccccc2)cc1	.	.	.	.	.	.
Cc1cc(Nc2ccc([N+](=O)[O-])cc2)c2ccccc2n1	/	/	.	.	.	/
CC(=O)NC(CC(=O)NNC(=O)C(C)Oc1ccccc1F)c1ccccc1 (configuration not stated)	/	/	.	.	.	/
COc1ccc(/C=C(\C#N)C(=O)Nc2cc(C)c(Cl)cc2OC)cc1O	71	.	.	.	.	/
COc1ccc(-c2nn(-c3ccccc3)cc2/C=C(\C#N)C(N)=O)cc1[N+](=O)[O-]	.	.	.	.	.	.
O=c1[nH]c(CSc2ncnc3sc(-c4ccccc4)cc23)nc2ccccc12	.	60.6	.	.	.	/
O=C(NCCN1CCOCC1)c1cc([N+](=O)[O-])ccc1Cl	/	/	.	.	.	/
CCCNC(=O)CCCCn1c(=S)[nH]c2c([nH]c3ccc(OC)cc32)c1=O	.	.	.	.	.	.
COC(=O)C1=C(C)OC(N)=C(C#N)C1c1cccnc1 (configuration not stated)	.	.	.	.	.	.
CCOc1ccc(-c2csc(/C(C#N)=C\c3ccc(O)c([N+](=O)[O-])c3)n2)cc1	56.0	.	.	.	.	.
COc1cc(/C=C2\SC(=O)N(c3cccc(Cl)c3)C2=O)cc([N+](=O)[O-])c1O	66	73	/	/	/	.
COc1cccc(OCCCn2ccnc2)c1	/	/	.	.	.	/
Cc1cc(SCC(=O)N/N=C/c2ccc(O)c(O)c2)c(C)cc1Br	60.5	.	.	.	.	.
COc1ccc(CCNC(=O)c2ccc(Cl)cc2Cl)cc1OC	.	83	.	.	.	.
CC(C)CCC(CCN1CCOCC1)c1ccc2c(c1)OCO2 (configuration not stated)	.	.	.	.	.	.
CN(NC(=O)COc1ccccc1)c1ccccc1	.	94	.	.	.	.

Assay outcomes: PubChem BioAssay, several laboratories
